Records with an inconclusive call do not appear. Entries that show only a call come without a potency. A number with no mark means an inactive call. The source made the active and inactive calls. Unless noted, the call rests on the fitted dose curve; in most records, active means well fitted curve in the direction sought with a large enough effect in the repeat runs; inconclusive means weak or mixed curves; inactive means no such curve, though single readings can be large; an effect the other way counts as inactive or inconclusive.
Key:
[1] = qHTS assay to identify small molecule agonists of the NFkB signaling pathway - cell viability counter screen (AID 1159515; calls by dose curve; further: series mostly up to about 61 µM; nearly all actives have a fitted effect of over 55% in size)
Summary of the method: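 Counter screen run alongside the NFkB-bla agonist assay: ME-180 reporter cells exposed to compounds for 5 hr, then lysed with CellTiter-Glo in the same wells. Luminescence, read after 30 min, reflects viable cells.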

[2] = qHTS assay to identify small molecule agonists of the endoplasmic reticulum stress response signaling pathway (AID 1159516; active means well fitted activation curve with a large enough effect in the signal ratio in the repeat runs, not every such curve was filed as active; the % refers to the signal ratio; further: potency means the concentration at half of the fitted maximal effect)
Summary of the method: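 For this screen, HeLa cells stably carrying beta-lactamase under the ER stress response element received test compounds, positive controls or DMSO for 5 hr at 37 C; B/G FRET substrate was then added and dual-wavelength emission recorded.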

[3] = qHTS assay to identify small molecule agonists of the endoplasmic reticulum stress response signaling pathway - cell viability counter screen (AID 1159517; calls by dose curve; further: series mostly up to about 61 µM; nearly all actives have a fitted effect of over 50% in size)
Summary of the method: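 Cpd-treated ESRE-bla HeLa (5 hr, 37 C) → LiveBLAzer 2 hr RT → CellTiter-Glo 30 min RT → luminescence.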

[4] = qHTS assay to identify small molecule antagonists of the retinoid-related orphan receptor gamma (ROR-gamma) signaling pathway - cell viability counter screen (AID 1159520); further: nearly all actives have a fitted effect of over 50% in size
Summary of the method: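 Tet-on ROR gamma CHO cells (1,000/well) were plated 4 hr, given compounds in DMSO for 2 hr at 37 C, then induced with 1 uM final doxycycline for 16 hr. Viability was read as ATP by CellTiter-Glo luminescence after 30 min.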

[5] = biological target: Nuclear receptor ROR-gamma (Homo sapiens) (UniProt P51449); experiment: qHTS assay to identify small molecule antagonists of the retinoid-related orphan receptor gamma (ROR-gamma) signaling pathway (AID 1159521;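 further: CHO cells with doxycycline inducible ROR-gamma driving an RORE luciferase reporter; top concentration of the series differs between compounds; nearly all actives have a fitted effect of over 50% in size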)
Summary of the method: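 Luminescence readout (ONE-Glo, 30 min RT) after 16 h doxycycline induction; loss of signal scored as antagonism. CHO cells with TET-inducible RORγ and RORE-LUC reporter; compounds added 2 h before 1 uM final doxycycline.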

[6] = qHTS assay to identify small molecule agonists of the AP-1 signaling pathway - cell viability counter screen (AID 1159525; calls by dose curve; further: nearly all actives have a fitted effect of over 55% in size)
Summary of the method: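 Each titration point was normalised to DMSO and tetra n-octyl ammonium bromide controls. The read was Cell Titer Glo luminescence after 30 min at RT, following 5 h compound exposure of ME-180 AP-1-bla cells at 37 °C.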

[7] = biological target: Retinoic acid receptor RXR-alpha (Homo sapiens) (UniProt P19793); experiment: qHTS assay to identify small molecule agonists of the RXR signaling pathway (AID 1159527; calls by dose curve; further: nearly all actives have a fitted effect of over 35% in size)
Sequence of Retinoic acid receptor RXR-alpha (Homo sapiens) (P19793 whole entry, looked up): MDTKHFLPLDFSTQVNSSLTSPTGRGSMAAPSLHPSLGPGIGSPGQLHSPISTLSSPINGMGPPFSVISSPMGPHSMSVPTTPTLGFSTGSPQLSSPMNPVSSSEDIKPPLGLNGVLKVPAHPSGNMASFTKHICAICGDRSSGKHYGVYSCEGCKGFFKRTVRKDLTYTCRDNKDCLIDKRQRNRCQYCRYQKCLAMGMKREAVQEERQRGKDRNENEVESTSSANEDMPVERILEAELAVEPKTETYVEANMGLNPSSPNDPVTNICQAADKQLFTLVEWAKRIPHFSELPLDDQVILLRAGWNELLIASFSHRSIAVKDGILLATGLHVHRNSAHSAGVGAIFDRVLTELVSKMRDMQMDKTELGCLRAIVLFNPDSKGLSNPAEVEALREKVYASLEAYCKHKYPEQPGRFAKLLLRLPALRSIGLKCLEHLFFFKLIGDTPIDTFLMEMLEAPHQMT
Summary of the method: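 Agonist mode; 9-cis retinoic acid positive control. HEK 293T UAS-bla reporter cells, 2% charcoal-stripped FBS, 16 hr compound exposure at 37 C/5% CO2. LiveBLAzer B/G FRET substrate 2 hr RT; ex 405, em 460/530 nm.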

[8] = qHTS assay to identify small molecule agonists of the RXR signaling pathway - cell viability counter screen (AID 1159529); further: series mostly up to about 77 µM; nearly all actives have a fitted effect of over 50% in size
Summary of the method: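 Luminescence from CellTiter-Glo (30 min, RT) measured viability in the same wells as the beta-lactamase reporter readout. Cells: GeneBLAzer RXR-alpha HEK 293T, 2% charcoal-stripped FBS. Compound exposure 16 hr, 37 C.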

[9] = qHTS assay to identify small molecule antagonists of the retinoid acid receptor (RAR) signaling pathway - cell viability counter screen (AID 1159551); further: nearly all actives have a fitted effect of over 35% in size
Summary of the method: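 Measured by luminescent ATP detection, viability reflects C3RL4 cells treated 6 h at 37 C with test chemicals in the presence of 1 uM (final) retinol.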

[10] = qHTS assay to identify small molecule agonists of the retinoic acid receptor (RAR) signaling pathway (AID 1159553); further: potency means the concentration at half of the fitted maximal effect
Summary of the method: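 6 hr compound exposure (DMSO vehicle) of overnight-plated C3RL4 RARE-luc cells at 37 C; luminescence quantified after 30 min RT with luciferase reagent.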

[11] = qHTS assay to identify small molecule antagonists of the estrogen related receptor (ERR) signaling pathway - cell viability counter screen (AID 1224818); further: series mostly up to about 46 µM
Summary of the method: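 Compounds dissolved in DMSO were applied to ERR cells seeded at 2,000 per well 6 h earlier. Cell viability followed 17.5 h later via 30-min CellTiter-Fluor fluorescence.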

[12] = qHTS assay to identify small molecule antagonists of the estrogen related receptor signaling pathway with the pleiotropic PPARgamma coactivator (PGC) cell viability counter screen (AID 1224822; further: series mostly up to about 46 µM)
Summary of the method: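 Counter screen for cell viability: PGC/ERR cells, 6 h pre-incubation after plating, 17.5 h compound exposure at 37 C, fluorescence from CellTiter-Fluor after 30 min.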

[13] = qHTS assay to identify small molecule antagonists of the estrogen related receptor (ERR) signaling pathway from Tox21 library - cell viability counter screen (AID 1224834); further: nearly all actives have a fitted effect of over 30% in size
Summary of the method: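 Seeded ERR cells were rested 6 h at 37 C/5% CO2 before compounds, positive and negative controls or DMSO were added. Incubation continued for 17.5 h, and viability was then quantified by CellTiter-Fluor fluorescence.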

[14] = qHTS assay to identify small molecule agonists of the AP-1 signaling pathway (AID 1159526; calls by dose curve)
[15] = qHTS assay to identify small molecule antagonists of the vitamin D receptor (VDR) signaling pathway - cell viability counter screen (AID 743225); further: nearly all actives have a fitted effect of over 50% in size
Summary of the method: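 Viability counter screen run in the same wells as the beta-lactamase reporter assay: HEK 293T VDR-UAS-bla cells, 16 h compound exposure at 37C with 3 nM (final) 1-alpha,25-dihydroxyvitamin D3. CellTiter-Glo luminescence, 30 min, room temperature.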

[16] = qHTS assay to identify small molecule antagonists of the retinoic acid receptor (RAR) signaling pathway (AID 1159552; further: nearly all actives have a fitted effect of over 50% in size)
Summary of the method: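 Luminescence from a RARE luciferase reporter in C3RL4 cells served as read-out. Cells received compounds together with 1 uM final retinol and incubated 6 hr at 37 C before detection reagent was added for 30 min at room temperature.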

## CC(Cc1ccc(O)cc1)NCC(O)c1cc(O)cc(O)c1 (configuration not stated)
[1]
  Potency: inactive
[2]
  Potency: inactive
[3]
  Potency: inactive
[4]
  Potency: inactive
[5]
  Potency: inactive
[6]
  Potency: inactive
[7]
  Potency: inactive
[8]
  Potency: inactive
[9]
  Potency: inactive
[10]
  Potency: inactive
[11]
  Potency: inactive
[12]
  Potency: inactive
[13]
  Potency: inactive

## CCN(CC)Cc1nccn1-c1ccc([N+](=O)[O-])cc1C(=O)c1ccccc1Cl
[1]
  Potency: inactive
[2]
  Potency: inactive
[3]
  Potency: inactive
[4]
  Potency: inactive
[5]
  Potency: inactive
[6]
  Potency: inactive
[14]
  Potency: inactive
[9]
  Potency: inactive
[13]
  Potency: inactive

## CC(C)N(C(=O)SC/C(Cl)=C/Cl)C(C)C
[15]
  Potency: inactive
[1]
  Potency: inactive
[2]
  Potency: inactive
[3]
  Potency: inactive
[4]
  Potency: inactive
[5]
  Potency: inactive
[6]
  Potency: inactive
[7]
  Potency: inactive
[8]
  Potency: inactive
[9]
  Potency: inactive
[10]
  Potency: inactive
[13]
  Potency: inactive

## O=C(Nc1ccc(F)cc1F)c1cccnc1Oc1cccc(C(F)(F)F)c1
[15]
  Potency: inactive
[1]
  Potency: inactive
[2]
  Potency: inactive
[3]
  Potency: inactive
[4]
  Potency: inactive
[5]
  Potency: inactive
[6]
  Potency: inactive
[7]
  Potency: inactive
[9]
  Potency: inactive
[16]
  Potency: inactive
[10]
  Potency: inactive
[13]
  Potency: inactive

## Clc1ccc(C2(Cn3cncn3)OCCO2)c(Cl)c1
[15]
  Potency: inactive
[1]
  Potency: inactive
[2]
  Potency: inactive
[3]
  Potency: inactive
[4]
  Potency: inactive
[5]
  Potency: inactive
[6]
  Potency: inactive
[14]
  Potency: inactive
[8]
  Potency: inactive
[13]
  Potency: inactive

## C1=CCC=C1
[15]
  Potency: inactive
[1]
  Potency: inactive
[2]
  Potency: inactive
[3]
  Potency: inactive
[4]
  Potency: inactive
[5]
  Potency: inactive
[6]
  Potency: inactive
[8]
  Potency: inactive
[13]
  Potency: inactive

## NC1CCC(CC2CCC(N)CC2)CC1 (configuration not stated)
[1]
  Potency: inactive
[2]
  Potency: inactive
[3]
  Potency: inactive
[4]
  Potency: inactive
[5]
  Potency: inactive
[6]
  Potency: inactive
[14]
  Potency: inactive
[9]
  Potency: inactive

## O=c1c2ccccc2c(=O)c2c1cc(Cl)c1[nH]c3c([nH]c12)c(Cl)cc1c(=O)c2ccccc2c(=O)c13
[1]
  Potency: inactive
[2]
  Potency: inactive
[3]
  Potency: inactive
[4]
  Potency: inactive
[5]
  Potency: inactive
[6]
  Potency: inactive
[7]
  Potency: inactive
[8]
  Potency: inactive
[13]
  Potency: inactive

## CSC(C)(C)/C=N/O
[15]
  Potency: inactive
[1]
  Potency: inactive
[2]
  Potency: inactive
[3]
  Potency: inactive
[4]
  Potency: inactive
[5]
  Potency: inactive
[6]
  Potency: inactive
[14]
  Potency: inactive
[8]
  Potency: inactive
[9]
  Potency: inactive
[13]
  Potency: inactive

## O=C(O)[C@H](O)[C@@H](O)C(=O)O
[1]
  Potency: inactive
[2]
  Potency: inactive
[3]
  Potency: inactive
[4]
  Potency: inactive
[5]
  Potency: inactive
[6]
  Potency: inactive
[14]
  Potency: inactive
[13]
  Potency: inactive

## c1ccc(Nc2ccc(Nc3ccccc3)cc2)cc1
[1]
  Potency: inactive
[2]
  Potency: inactive
[3]
  Potency: inactive
[4]
  Potency: inactive
[5]
  Potency: inactive
[9]
  Potency: inactive
[16]
  Potency: inactive
[10]
  Potency: 5.43 µM (active)

## CCC(C)c1cccc(C(C)CC)c1O (configuration not stated)
[1]
  Potency: inactive
[2]
  Potency: inactive
[3]
  Potency: inactive
[4]
  Potency: inactive
[5]
  Potency: inactive
[7]
  Potency: inactive
[8]
  Potency: inactive
[10]
  Potency: inactive

## COc1ccc2[nH]cc(CCN(C(C)C)C(C)C)c2c1
[15]
  Potency: inactive
[1]
  Potency: inactive
[2]
  Potency: inactive
[3]
  Potency: inactive
[4]
  Potency: inactive
[5]
  Potency: inactive
[6]
  Potency: inactive
[8]
  Potency: inactive
[16]
  Potency: inactive
[13]
  Potency: inactive

## CCN(CC)CCc1c[nH]c2ccccc12
[15]
  Potency: inactive
[1]
  Potency: inactive
[2]
  Potency: inactive
[3]
  Potency: inactive
[4]
  Potency: inactive
[5]
  Potency: inactive
[6]
  Potency: inactive
[7]
  Potency: inactive
[8]
  Potency: inactive
[9]
  Potency: inactive
[16]
  Potency: inactive
[13]
  Potency: inactive

## [C-]1=CC=CC1.[Cl][Zr+2][Cl].c1cc[cH-]c1
[15]
  Potency: inactive
[1]
  Potency: inactive
[2]
  Potency: inactive
[3]
  Potency: inactive
[4]
  Potency: inactive
[5]
  Potency: inactive
[6]
  Potency: inactive
[14]
  Potency: inactive
[8]
  Potency: inactive
[9]
  Potency: inactive
[13]
  Potency: inactive

## ClSC(Cl)(Cl)Cl
[15]
  Potency: inactive
[1]
  Potency: inactive
[2]
  Potency: inactive
[3]
  Potency: inactive
[4]
  Potency: inactive
[5]
  Potency: inactive
[6]
  Potency: inactive
[7]
  Potency: inactive
[8]
  Potency: inactive
[9]
  Potency: inactive
[16]
  Potency: inactive
[10]
  Potency: inactive
[13]
  Potency: inactive

## CC(=O)[O-].CC(=O)[O-].O.O.O.[Pb+2]
[1]
  Potency: inactive
[2]
  Potency: 0.0776 µM (active)
[3]
  Potency: inactive
[4]
  Potency: inactive
[6]
  Potency: inactive
[14]
  Potency: inactive
[7]
  Potency: inactive
[8]
  Potency: inactive
[9]
  Potency: inactive
[13]
  Potency: inactive

## CCCCn1cc[n+](C)c1.[Cl][Fe-]([Cl])([Cl])[Cl]
[1]
  Potency: inactive
[2]
  Potency: inactive
[3]
  Potency: inactive
[4]
  Potency: inactive
[6]
  Potency: inactive
[14]
  Potency: inactive
[7]
  Potency: inactive
[8]
  Potency: inactive
[9]
  Potency: inactive
[13]
  Potency: inactive

## CC(=O)[O-].CC(=O)[O-].CC(=O)[O-].[Sb+3]
[15]
  viability change, negative = cytotoxic: 0.879% [at 6.95 µM]
[1]
  activity, negative = cytotoxic: -2.51% [at 6.95 µM]
[2]
  activation: 3.53% [at 6.95 µM]
[3]
  activity change, negative = cytotoxicity: -11.4% [at 6.95 µM]
[4]
  activity, negative = cytotoxicity: 1.09% [at 3.27 µM]
[6]
  viability change, negative = cytotoxic: -1.02% [at 2.72 µM]
[14]
  activation: -1.15% [at 2.72 µM]
[7]
  activation: -1.11% [at 2.71 µM]
[8]
  activity change, negative = cytotoxicity: 2.3% [at 2.72 µM]
[9]
  activity change, negative = cytotoxicity: 3.99% [at 3.27 µM]
[13]
  viability change, negative = cytotoxic: 0.176% [at 3.27 µM]

## OCC(Br)CBr (configuration not stated)
[1]
  Potency: inactive
[2]
  Potency: inactive
[3]
  Potency: inactive
[4]
  Potency: inactive
[6]
  Potency: inactive
[14]
  Potency: inactive
[7]
  Potency: inactive
[8]
  Potency: inactive
[9]
  Potency: inactive
[13]
  Potency: inactive

## CCNc1nc(NC(C)C(C)C)nc(SC)n1 (configuration not stated)
[1]
  Potency: inactive
[2]
  Potency: inactive
[3]
  Potency: inactive
[4]
  Potency: inactive
[6]
  Potency: inactive
[14]
  Potency: inactive
[7]
  Potency: inactive
[8]
  Potency: inactive
[9]
  Potency: inactive
[16]
  Potency: inactive
[10]
  Potency: inactive
[13]
  Potency: inactive

## [Cl-].[Cl-].[Sn+2]
[15]
  Potency: inactive
[1]
  Potency: inactive
[2]
  Potency: inactive
[3]
  Potency: inactive
[4]
  Potency: inactive
[6]
  Potency: inactive
[14]
  Potency: inactive
[7]
  Potency: inactive
[8]
  Potency: inactive
[9]
  Potency: inactive
[13]
  Potency: inactive

## O=[N+]([O-])[O-].[Tl+]
[15]
  Potency: inactive
[1]
  Potency: inactive
[2]
  Potency: inactive
[3]
  Potency: inactive
[4]
  Potency: inactive
[6]
  Potency: inactive
[14]
  Potency: inactive
[7]
  Potency: inactive
[9]
  Potency: inactive
[10]
  Potency: inactive

Reference: PubChem BioAssay (Tox21)
